The list is not random: actives were taken first. Their share in the collection is about 6.8%.
MK inhibit: S. pneumoniae MK inhibitors, primary screen, biochemical, PK/LDH-coupled NADH absorbance; purified MK, PK/LDH-coupled NADH absorbance 340 nm; mevalonate kinase [Streptococcus pneumoniae D39]; inhibition, % at 10 µM; hit rate 0.48% among 65,000;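 active = ranked among the strongest by inhibition in the single 10 µM screen, a fixed top-ranked set picked for dose follow-up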
Spn DPM-DC inh: S. pneumoniae DPM-DC inhibitors, primary screen, biochemical, PK/LDH-coupled NADH fluorescence. diphosphomevalonate decarboxylase (Streptococcus pneumoniae D39). purified DPM-DC. calls only at 10 µM. hit rate 0.49% among 65,000;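 active = the 320 compounds with the highest percent inhibition in the single-dose primary screen, excluding strongly autofluorescent ones, cut at about 32% in these data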;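 also: kinetic rate of NADH fluorescence loss reporting ADP formed by the decarboxylase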
NADH enzymes: inhibitors of PK/LDH coupling enzymes, profiling panel, artefact control, biochemical, MLSMR library | coupled PK/LDH NADH assays, four targets | IC50, µM (highest dose often 10 µM) | hit rate 0.02% among 65,000 | AID 774, 2007;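 active = single-dose screening hits from any of four coupled enzyme assays that gave an IC50 when retested across doses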;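 also: the DPM-DC format reads NADH fluorescence rather than 340 nm absorbance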
Fluor 339 460: intrinsic fluorescence of library compounds, ex339/em460 – biochemical, MLSMR library, data from DPM-DC assay, artefact control, profiling panel; compound autofluorescence, ex339/em460 nm, NADH buffer; hits give high values; 1 = no-compound wells, NADH background; fluorescence fold increase at 10 µM; hit rate 5.5% among 65,000; AID 709, 2007;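 active = at 10 µM, mean starting fluorescence two-fold or more over control wells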;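 also: signal is the first read of a kinetic run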
A340 absorber: compound light absorbance at 340 nm, profiling panel, artefact control, biochemical, MLSMR library, data from PS, PMK, MK assays; compound absorbance at 340 nm, fold over control; fold change at 10 µM; 65,000 tested, under 10 active; AID 708, 2007;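 active = at 10 µM dose, initial 340 nm absorbance at least 2 fold that of control wells; inactive = change under 2 fold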;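 also: initial absorbance extrapolated from kinetic A340 decline of NADH oxidation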
PMK inhibit: S. pneumoniae PMK inhibitors, primary screen, biochemical, mevalonate pathway, pilot trial included; phosphomevalonate kinase (Streptococcus pneumoniae D39); purified PMK, PK/LDH-coupled NADH absorbance 340 nm; inhibition, % at 10 µM; hit rate 0.49% among 65,000; AID 539, 2006;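 active = top-ranked compounds by inhibition in the single 10 µM screen, taking a fixed number of the strongest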
Numbers stand for hits; – = inactive; · = no result shown; + = active, no number; [ ] = another dose, or the depositor's remark.

SMILES	MK inhibit	Spn DPM-DC inh	NADH enzymes	Fluor 339 460	A340 absorber	PMK inhibit
O=C(NCc1ccccc1)c1ccc(/C=N/O)nc1	–	–	–	–	–	–
CSc1ccc2[nH]c(=O)cc(C)c2c1	–	·	–	3.8	–	–
CCOc1ccc(NC(=O)N(C2CCCCCC2)C2CCN(C(C)=O)CC2)cc1	–	–	–	–	–	–
CSc1ncc(Cl)c(C(=O)Nc2nnc(SC)s2)n1	–	+	–	–	–	–
O=C(Nc1ccccc1)NC1CS(=O)(=O)CC1O (centres undefined)	–	–	–	–	–	–
CCN(CC)CCCNC(=O)c1nn(-c2ccccc2OC)c(=O)c2ccccc12	–	–	–	–	–	–
CC(C)c1cc(NCCN2CCOCC2)n2c(nc3ccccc32)c1C#N	–	–	–	–	–	–
COCc1cc(C)nc(N2CCOCC2)c1C#N	–	·	–	2.1	–	–
COc1ccccc1N(CC(=O)NC1CCCCC1)C(=O)CCC(=O)Nc1ccccn1	–	–	–	–	–	–
CC(Sc1nnc(-c2cc3ccccc3o2)n1-c1ccccc1)C(=O)O (centres undefined)	–	–	–	–	–	–
Cn1c(SCC(=O)NCc2ccco2)nc2ccccc2c1=O	–	–	–	–	–	25
Nc1ccc2c(C(F)(F)F)cc(=O)oc2c1	–	·	–	3.73	–	–
COc1ccc(OC)c(-c2cc(C(=O)Nc3cccc(Cl)c3)no2)c1	–	·	–	4.34	–	–
COc1cc(OC)cc(C(=O)N2CCN(C(=O)c3cccc(F)c3)CC2)c1	–	–	–	–	–	–
COc1ccccc1N1CCN(C(=O)CSc2nnc(NC(=O)C3CC3)s2)CC1	–	–	–	–	–	–
Nc1nc2c(s1)CC(c1ccccc1)CC2 (centres undefined)	–	–	–	–	–	–
CCCn1c(=NC(=O)c2ccncc2)c(C(=O)OCC)cc2c(=O)n3cccc(C)c3nc21	–	–	–	–	–	–
CC(=O)Nc1nc2ccccc2n1CCOc1ccccc1Cl	–	–	–	–	–	–
O=c1c2[nH]c3ccccc3c2ncn1CCN1CCOCC1	–	–	–	–	–	–
CC(=O)c1cccc(NC(=O)CN2C(=O)NC3(CCCCCCC3)C2=O)c1	–	–	–	–	–	–
O=C1CC(c2ccccc2)Cc2nc(N3CCc4ccccc43)ncc21 (centres undefined)	–	·	–	3.01	–	–
N#CC1=C(N)C(C#N)(C#N)[C@H](c2ccoc2)[C@H]2CN(Cc3ccccc3)CC=C12	–	–	–	2.34	–	–
CC1CCCCC1NC(=O)CSc1nnc(COc2ccccc2Cl)o1 (centres undefined)	–	–	–	–	–	–
Cc1ccc(-c2cc(C(F)(F)F)n3ncc(C(=O)NCc4ccco4)c3n2)cc1	–	+	–	–	–	–
CCS(=O)(=O)N1CCN(C(C)CCc2ccccc2)CC1 (centres undefined)	42.0	–	–	–	–	–
SMILES	MK inhibit	Spn DPM-DC inh	NADH enzymes	Fluor 339 460	A340 absorber	PMK inhibit
Cc1nn(C)c(C)c1NC(=O)CSc1nc(-c2ccccc2F)nc2c1cnn2-c1ccccc1	–	–	–	2.14	–	–
Nc1ccc2oc3ncccc3c(=O)c2c1	–	–	–	–	–	–
CCCC(=O)Nc1cc(-c2cn3cccnc3n2)ccc1OC	–	·	–	4.5	–	–
Cc1ccc(C2Nc3ccccc3-c3nc4ccccc4n32)o1 (centres undefined)	–	·	–	2.45	–	–
COc1cccc(-c2ccc(-c3noc(-c4ccccc4F)n3)c(OC)n2)c1	–	·	–	3.82	–	–
Cc1oc(-c2cccc(Cl)c2)nc1CN1CCCC(C(=O)NC(C)c2ccc3c(c2)OCCO3)C1 (centres undefined)	–	–	–	–	–	–
N#Cc1cnc(SCCc2ccccc2)nc1N	–	–	–	–	–	–
Cc1cc(C)n(-c2nc3ccccc3c(=O)n2OCC(=O)Nc2c(C)cccc2C)n1	–	–	–	–	–	–
COC(=O)c1ccc2c(c1)N(Cc1nc(-c3cccc(Cl)c3)oc1C)C(=O)C1CCCN21 (centres undefined)	–	–	–	2.04	–	–
COc1ccc(OC)c(-c2cc(C(=O)Nc3cc(C)on3)no2)c1	–	–	–	2.75	–	–
CCC(=O)N1CCN(c2nc(-c3ccccc3)c3c(c2C#N)CCCC3)CC1	–	·	–	2.1	–	–
Cc1cc2ncc(-c3ccc(Cl)cc3)c(N)n2n1	–	–	–	–	–	–
COCc1cc(C)[nH]c(=O)c1C#N	–	·	–	2.19	–	–
Cc1noc(C)c1S(=O)(=O)N1CCC(Cc2ccccc2)CC1	–	–	–	–	–	–
Cc1cc(N2CCOCC2)nc2ccc(NC(=O)CCC(=O)N3CCC(C)CC3)cc12	–	·	–	4.75	–	–
Cc1ccc(-c2cn3c(=S)[nH]nc3s2)cc1	99.0	–	–	–	–	–
O=C(NCc1cccnc1)NC(C(F)(F)F)C(F)(F)F	–	–	–	–	–	–
COCCCNC(=O)C1C2C=CC3(CN(Cc4ccc(C)cc4)C(=O)C13)O2 (centres undefined)	–	–	–	–	–	25
CCc1ccccc1NC(=O)CSc1nc2ccccc2n1CC(=O)N(C)C	–	–	–	–	–	–
COc1ccccc1N1CCN(CCc2n[nH]c(=S)n2-c2ccccc2)CC1	46	–	–	–	–	–
CC(=O)N(Cc1cccnc1)Cc1cc2ccc(C)cc2[nH]c1=O	–	–	–	–	–	–
COC(=O)C1=C(N)OC2=C(C(=O)CC(C)(C)C2)C1c1cccs1 (centres undefined)	–	–	–	–	–	–
COc1nc(-c2ccccc2)cc(-c2ccc(OC)c(OC)c2)n1	–	·	–	2.2	–	–
COc1ccc2[nH]c(=O)c(CN(C(=O)c3ccccn3)C3CCCCC3)cc2c1	–	–	–	2.9	–	–
Cc1cccc(-c2nc(C#N)c(N3CCCCCC3)o2)c1	–	·	–	3.8	–	–
CN1CCc2cc3c(c4c2C1CC41CCC(=NO)CC1)OCO3 (centres undefined)	–	–	–	–	–	–
Cc1ccc2cc(CN(CC3CCCO3)C(=O)c3ccco3)c(=O)[nH]c2c1C (centres undefined)	–	–	–	–	–	–

From PubChem BioAssay
